D2 ag-1: agonists of human D2 dopamine receptor; P14416; HEK293 T-REx D2 cells, calcium flux agonist mode; activation, % at 2 µM; actives 0.53% (n = 340,000);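 active means activation over 3 SD above normal in the single-dose calcium agonist read, cut at about 30% in these data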; further: 0% is about no effect
Target sequence (P14416 whole entry, looked up): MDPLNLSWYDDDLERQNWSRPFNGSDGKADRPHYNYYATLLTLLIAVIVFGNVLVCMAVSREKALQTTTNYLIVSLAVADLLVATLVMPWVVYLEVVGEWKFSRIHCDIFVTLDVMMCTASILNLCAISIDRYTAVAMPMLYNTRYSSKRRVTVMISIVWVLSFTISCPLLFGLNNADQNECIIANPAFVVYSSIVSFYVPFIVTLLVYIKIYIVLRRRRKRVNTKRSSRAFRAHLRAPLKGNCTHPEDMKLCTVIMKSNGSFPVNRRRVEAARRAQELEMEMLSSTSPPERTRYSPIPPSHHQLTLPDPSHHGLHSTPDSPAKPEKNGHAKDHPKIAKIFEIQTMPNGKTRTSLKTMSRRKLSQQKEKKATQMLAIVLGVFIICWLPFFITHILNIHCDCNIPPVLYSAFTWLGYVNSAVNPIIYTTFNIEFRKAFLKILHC
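In this primary screen, compounds producing a positive calcium signal within 180 s of addition to tetracycline-induced, force-coupled HEK293 Trex D2 cells are flagged; cells are dye-loaded with a no-wash calcium kit beforehand.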
D2 antag: antagonizes the human D2 dopamine receptor. HEK293 TREx D2 cells, calcium flux, dopamine EC80. inhibition, % at 10 µM. actives 2% (n = 340,000); in the data active means inhibition above about 30%; inactive means below that, where a call was filed; further: 0% is about no effect
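Measurement of antagonist activity uses fluorescent calcium dye in inducible HEK293 T-REx D2 cells: 10 s baseline, compound addition with 180 s read, EC80 dopamine addition with a further 180 s read.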
D2 PAM-1: positive allosteric modulators of human D2 dopamine receptor; DiscoveRx D2 beta-arrestin cells, luminescence, 90 min; 100% = 57 uM dopamine signal; potentiation, % (concentration not given with the values); actives 0.23% (n = 360,000); P14416; in the data active means potentiation above about 50%; inconclusive means mostly about 30% to 49%
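PathHunter beta-arrestin assay in DiscoveRx D2 cells. Compounds were added with an EC20 of dopamine (50 nM final) for 90 min at 37 deg C. Luminescence was read 1 h after detection reagent, with 57 uM dopamine as the EC100 control.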
D2 PAM-2: positive allosteric modulators of human D2 dopamine receptor. P14416. potentiation, % at 10 µM. HEK293 T-REx D2, calcium flux, EC20 dopamine potentiation. AID 485347. actives 0.34% (n = 340,000);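 active means potentiation over 3 SD above the plate norm, cut at about 30% in these data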; further: 0% is about no effect
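Potentiation of an EC20 dopamine calcium response is measured in a force-coupled, tetracycline-inducible Hek293 Trex D2 line. Compound-only kinetic reads over 180 s flag agonists before dopamine addition.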
D2 ag-2: agonists of human D2 dopamine receptor (beta-arrestin) | AID 624465 | DiscoveRx PathHunter D2 beta-arrestin, luminescence, 90 min; 100% = 57 uM dopamine signal | activation, % (no concentration beside the values) | P14416 | actives 0.084% (n = 360,000); in the data active means activation above about 40%; inconclusive means between about 15% and that limit
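Agonist mode: compounds alone added to overnight-plated D2 PathHunter cells for 90 min at 37 C, with 57 uM final dopamine (EC100) defining full response. Beta-arrestin recruitment detected by chemiluminescent reagent, read after 1 h at ambient temperature.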
D3 ag: D3 receptor agonism confirmed, beta-arrestin readout; shares compounds with D2 ag-1; DiscoveRx D3 beta-arrestin cells, luminescence, 90 min; Potency, µM (top dose mostly 76.9 µM), for inactives: top-dose activation, most hits filed as activators; actives 4% (n = 2,300);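 further: potency means the concentration at half of the fitted maximal effect; 100% = dopamine control response; nearly all actives have a fitted effect of over 70% in size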
D2 ag-3: activates human D2 dopamine receptor in D3 counterscreen. shares compounds with D2 ag-1. DiscoveRx PathHunter D2 beta-arrestin, luminescence, 90 min; response scale: percent relative to full dopamine signal. Potency, µM (highest dose often 76.9 µM), without a hit: top-dose activation, actives largely listed as activators. actives 5.9% (n = 2,300). AID 720507; further: potency means the concentration at half of the fitted maximal effect; % of control where 0% means no effect; nearly all actives have a fitted effect of over 70% in size
Starred values were filed as active, the others as inactive; ? = inconclusive; · = no result given. In the library only some 2.4% were active in any assay of this set; here they are far more common. Unless noted, the call rests on the fitted dose curve; in most records, active means well fitted activation curve with a large enough effect; inconclusive means small, poorly fitted or top-dose-only effect; inactive means flat fitted curve, though single readings scatter.

SMILES | D2 ag-1 | D2 antag | D2 PAM-1 | D2 PAM-2 | D2 ag-2 | D3 ag | D2 ag-3
O=S(=O)(c1ccc2nc(COc3ccc(Cl)cc3Cl)[nH]c2c1)N1CCOCC1 | 0 | 38* | -11 | 1 | 1 | 6% | 4%
Cn1nnnc1Sc1ncnc2scc(-c3ccccc3)c12 | 0 | 5 | -3 | 7 | -5 | · | ·
Cc1ccc(NC(=O)CN2C(=O)CSc3ccc(S(=O)(=O)N4CCCC4)cc32)c(C)c1 | -1 | · | · | 4 | · | · | ·
Cc1cccc(-n2c(SCC(=O)Nc3ccccc3C)nc3c(oc4ccccc43)c2=O)c1 | 0 | · | · | -4 | · | · | ·
COc1ccc(-n2ncc3c2ncn2nc(-c4ccc(OC)c(OC)c4)nc32)cc1 | 0 | · | · | 12 | · | · | ·
CCc1cccc(NC(=O)CSc2nc3ccsc3c(=O)n2CC)c1 | 0 | · | · | 17 | · | · | ·
CCc1ccc(-c2[nH]nc3nc(-c4cc(OC)ccc4OC)cc(C(=O)O)c23)cc1 | 0 | · | · | · | · | · | ·
CC(C)N(Cc1nc(-c2ccccc2)no1)C(=O)c1ccc(Cl)cc1 | 51* | -2 | -7 | -20 | -8 | -11% | 4%
C=CCC(C(=O)Oc1c(C(C)(C)C)cc(C)cc1C(C)(C)C)c1ccccc1 (stereo not drawn) | 0 | -11 | -2 | 1 | -2 | -7% | -4%
CC(=O)Nc1cccc(C(=O)OCc2csc(CC(=O)Nc3ccccc3C)n2)c1 | 0 | 3 | 0 | -3 | -1 | 1% | 2%
O=C(NCCCn1ccnc1)c1ccc(Br)s1 | 1 | 14 | -26 | 1 | -2 | · | ·
O=C(N/C(=C/c1ccc(F)cc1)C(=O)N1CCOCC1)c1ccccc1 | 0 | 0 | -7 | 3 | -8 | -8% | -3%
Cc1cccc(N2CCN(C(=O)c3nn(C)c4c3CS(=O)(=O)c3ccccc3-4)CC2C)c1 (stereo not drawn) | 0 | -21 | 8 | 0 | -2 | · | ·
O=C(CCN1CCN(c2ccccc2)CC1)NNC(=O)Cc1ccc(Br)cc1 | 77* | 70* | -27 | -23 | 12 | -3% | 24%
Cc1ccc(C(=O)NCCc2ccc(S(N)(=O)=O)cc2)cc1[N+](=O)[O-] | 29 | 17 | -1 | -22 | -5 | -19% | -5%
COc1ccc(CCNC(=O)c2cc(C3CC3)on2)cc1OC | 0 | -4 | -3 | -1 | -4 | -10% | 0%
Cn1c(=O)c(=O)n(C)c2cc(NC(=O)c3cccc(F)c3)c(Cl)cc21 | · | · | · | 5 | · | · | ·
CCN(CC)C(=O)CSc1nnc(-c2ccc(S(=O)(=O)N3CCOCC3)cc2)n1C | 0 | 20 | -3 | -2 | -1 | · | ·
CCCCn1c(N)c(N(CCC(C)C)C(=O)C2CC(=O)N(CCc3ccc(OC)c(OC)c3)C2)c(=O)[nH]c1=O (stereo not drawn) | 0 | 9 | 4 | 6 | -1 | -1% | -4%
O=C(CCN1CCN(c2ccccn2)CC1)Nc1ccc(F)cc1 | 69* | 67* | -17 | -24 | 12 | ? | 29%
CC(C)(C)C1CCC(OCC(O)CN2CCN(c3ccccn3)CC2)CC1 (stereo not drawn) | 62* | 63* | 20 | -32 | ? | 0.63µM* | 20µM*
O=C1C2CC=CCC2C(=O)N1c1ccc(N2CCN(c3ccccn3)CC2)c([N+](=O)[O-])c1 (stereo not drawn) | 26 | 18 | 7 | -22 | 2 | ? | 9%
COc1ccc([C@H]2CC(=O)C=C(c3ccc4c5c(cccc35)CC4)C2)cc1 | 0 | -8 | -5 | 0 | -2 | -9% | -6%
